Experimental data reported in PubChem BioAssay (NCATS).
Inconclusive results are not listed. The source made the active and inactive calls. Calls come from the whole dose curve; as a rule, active = well fitted inhibition curve with a large enough effect; inconclusive = small, poorly fitted or top-dose-only effect; inactive = flat fitted curve, though single readings scatter.

molecular target: Calcium and integrin-binding protein 1 (Homo sapiens) (UniProt Q99828); assay: Primary qHTS for Identification of Calcium Integrin Binding Protein 1 (CIB1) Competitor (AID 1508620); details: CIB1-GST / FITC-alphaIIb peptide fluorescence polarization; series mostly up to 114 µM; activity change, negative = inhibition: at the top concentration;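 note: GST tagged CIB1 binding a fluorescein labelled alphaIIb integrin peptide tracer; top concentration of the series differs between compounds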
Sequence (Q99828 whole entry, looked up): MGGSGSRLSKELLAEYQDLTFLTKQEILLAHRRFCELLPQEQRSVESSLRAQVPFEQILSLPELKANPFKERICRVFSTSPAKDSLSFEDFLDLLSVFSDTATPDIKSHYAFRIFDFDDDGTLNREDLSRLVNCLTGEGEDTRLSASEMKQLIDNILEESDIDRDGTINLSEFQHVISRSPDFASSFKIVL
In short: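 CIB1-GST (1 uM final) and compound incubated 15 min at room temperature before adding FITC-alphaIIb peptide tracer (100 nM final). Competition for binding read by fluorescence polarization (ex 480, em 540) after another 15 min at room temperature.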
% is set by controls: 0 for no effect and ±100 for the full control effect.

SMILES | activity change, negative = inhibition
O=C(/C=C/c1ccccc1)OCc1ccccc1 | 2.67% (inactive)
CCOC(=O)[C@H](CCc1ccccc1)N[C@@H](C)C(=O)N1CCC[C@H]1C(=O)O | 1.69% (inactive)
CC(C)CCOC(=O)c1ccc(N(C)C)cc1 | -3.42% (inactive)
C[n+]1ccccc1/C=N/O | -2.46% (inactive)
C/C=C/C(=O)N(CC)c1ccccc1C | -3.13% (inactive)
Cc1ccsc1C(=CCCN1CCC[C@@H](C(=O)O)C1)c1sccc1C | 4.32% (inactive)
Cc1c(NC(=O)c2cccnc2)c(=O)n(-c2ccccc2)n1C | -2.35% (inactive)
O=c1[nH]c(=O)n([C@H]2C[C@H](O)[C@@H](CO)O2)cc1I | -0.171% (inactive)
OCCN1C[C@H](O)[C@@H](O)[C@H](O)[C@H]1CO | -0.0873% (inactive)
COc1ccc(Cc2cnc(N)nc2N)cc1OC | -2.16% (inactive)
CN1CCN(C(=O)C2CCCCC2)CC1 | 3.48% (inactive)
CC(=O)Oc1cccc(C)c1 | 1.27% (inactive)
